Results from PubChem BioAssay AID589 (National Center for Advancing Translational Sciences (NCATS), 2007).
Screen size: about 59,000 compounds; about 6,200 (11%) were called active. About 9% were inconclusive and are not listed. Rule as the data show it: active = max dye-equivalent concentration above about 10 nM; inconclusive = mostly about 1.1 nM to 9.6 nM; inactive = weaker than that. The sample as a whole holds a higher share of actives than the screen did.

Experiment: qHTS Assay for Spectroscopic Profiling in 4-MU Spectral Region
Conditions: compound autofluorescence, 340/450 nm, 4-MU equivalents; hits give high values
Text: NIH Molecular Libraries Screening Centers Network [MLSCN] NIH Chemical Genomics Center [NCGC] […] Occasionally, the artifactual effect may originate from the compounds own spectral or other biophysical properties which generally tend to track its assay concentration. Pre-screening/profiling the library with respect to the compounds spectral properties should help one exclude false positives early on. While the most informative fluorescent profiling data set is obtained by performing a full excitation and emission scan of each well by using a monochromator-based plate reader, such an approach is practical only on a very limited scale as scanning each well requires long time. An alternative approach, applied here, is to perform plate reader scans using selected excitation and emission wavelength pairs to generate a multidimensional relational database that correlates compound concentration and the respective relative fluorescence intensity at a given wavelength set. A standard curve of 4-methylumbelliferone (4-MU) present on each plate as six-point concentration series, was used to compute a normalized fluorescence response, termed dye-equivalent concentration, for each compound at each concentration.
NCGC Assay Protocol Summary: Buffer: 100 mM Tris buffer, pH 8.0 Dye standard plate: The wells in columns 1 through 4 of a Kalypsys polypropylene 1536-well compound plate were filled with standard solutions of fluorophore corresponding to the spectral region of interest. Solutions of 4-MU were placed in the following wells: A1, B1: 3 mM, A2, B2: 300 uM, A3, B3: 30 uM, A4, B4: zero (DMSO), C1, D1: 3 uM, C2, D2: 900 nM, C3, D3: 300 nM, C4, D4: zero (DMSO). Assay Steps: Six uL of buffer were dispensed to 1536-well Greiner black plates. Compounds and dye standards (23 nL) were transferred via Kalypsys PinTool. The plates were incubated for 15 min at room temperature, and then read on ViewLux (Perkin-Elmer) High-throughput CCD imager using 340 nm and 450 nm excitation and emission filter set. Keywords: NIH Roadmap, MLSCN, MLI, MLSMR, qHTS, NCGC, Fluorescent Profiling, 4MU, 4-MU

Row | Structure (SMILES) | max dye-equivalent concentration
1 | COC(=O)c1ccc(NCC(=O)c2ccccc2)cc1 | inactive
2 | O=C(O)c1ccc(NC(=O)c2cccs2)cc1 | inactive
3 | COc1ccc2c(c1OC)C(=O)OC2c1c(O)nc(SC)n(-c2ccccc2)c1=O (centres undefined) | inactive
4 | COC(=O)N1CCC[C@@]2(CCN(C(=O)NC(C)C)C2)C1 | inactive
5 | CCOC(=O)c1sc(NC(=S)n2cc(C)cn2)c(C(=O)OCC)c1C | inactive
6 | CCOc1cc(S(=O)(=O)NCc2ccc3c(c2)OCO3)ccc1F | inactive
7 | CCOc1ccc(N=C2SC(C(=O)O)CC(=O)N2C)cc1 (centres undefined) | inactive
8 | CCOC(=O)C1CCCN(C(=O)c2cncc(Br)c2)C1 (centres undefined) | inactive
9 | C#CCN1C(=O)C(O)(CC(=O)c2cc(OC)ccc2OC)c2ccccc21 (centres undefined) | 13 nM (active)
10 | CC(Sc1nc2ccccc2c(=O)n1Cc1ccco1)C(=O)c1ccccc1 (centres undefined) | inactive
11 | COc1ccc(C(=O)n2nc(-c3ccc(Cl)cc3)nc2N)cc1OC | inactive
12 | CCOc1cc(S(=O)(=O)NC2CC(C)(C)NC(C)(C)C2)ccc1F | inactive
13 | CCOc1ccccc1NC(=O)Nc1cc(OC)ccc1OC | inactive
14 | Cc1nnc2sc(-c3ccco3)nn12 | inactive
15 | Cc1cn(C2C=CC(CO)O2)c(=O)[nH]c1=O (centres undefined) | inactive
16 | Cc1ccc(Oc2ccc(N)cc2)cc1 | inactive
17 | Cn1cnc2c1c(=O)n(Cc1c(Cl)cccc1Cl)c(=O)n2C | inactive
18 | C[C@H](NC(=O)OC(C)(C)C)c1nnc(SCC(N)=O)o1 | inactive
19 | C=CCSc1nc2ccccc2[nH]1 | inactive
20 | Cc1ccc(S(=O)(=O)c2c(N)n(C)c3nc4ccccc4nc23)cc1 | 2500 nM (active)
21 | COC(=O)c1c(NC(=O)c2cccs2)sc2c1CCCC2 | 90 nM (active)
22 | CN1CCN(c2ncc3nc(-c4ccc(Cl)cc4)c(=O)n(-c4ccccc4)c3n2)CC1 | 52 nM (active)

Row | Structure (SMILES) | max dye-equivalent concentration
23 | O=C(Nc1ncccn1)c1cccs1 | inactive
24 | CCn1c(SCC(=O)NCC2CCCO2)nc2cc(S(=O)(=O)N3CCCCC3)ccc21 (centres undefined) | inactive
25 | O=C(C1CCN(S(=O)(=O)c2cccs2)CC1)N1CCCCCC1 | inactive
26 | COc1ccc(C2=CC(c3cccc(OC)c3)n3nnnc3N2)cc1 (centres undefined) | 13 nM (active)
27 | Cc1cc(C)c2c(n1)nn1c(N3CCN(c4cccc(Cl)c4)CC3)cc(C)nc21 | 100 nM (active)
28 | N#Cc1ccc(CSc2nnc(-c3ccccn3)n2-c2ccc(Cl)cc2)cc1 | inactive
29 | COc1ccc(S(=O)(=O)Nc2c(C)n(C)n(-c3ccccc3)c2=O)cc1 | inactive
30 | CCc1ccc2oc(-c3ccc(N)cc3)nc2c1 | 120 nM (active)
31 | c1ccc(-c2oc3ncnc(N4CCOCC4)c3c2-c2ccccc2)cc1 | 11 nM (active)
32 | c1ccc(CCN2CCN=C2Cc2ccccc2)cc1 | inactive
33 | CCCC(=O)Nc1c(O)c2ccccc2[nH]c1=O | inactive
34 | O=C(CSc1nnc(-c2ccccc2)o1)N1CCOCC1 | inactive
35 | CCOC(=O)CSc1nc2c(c(=O)n(Cc3ccccc3Cl)c(=O)n2C)n1C | inactive
36 | COc1ccc2oc(=O)c(C(=O)N3CCN(c4ccccc4F)CC3)cc2c1 | 39 nM (active)
37 | CC1(C)CC(=O)C=C(NCCCN2CCCC2=O)C1 | inactive
38 | O=C(Nc1ncc2c(n1)CC(c1ccco1)CC2=O)c1ccc(Cl)cc1 (centres undefined) | inactive
39 | COc1ccc(-c2c3c(=O)n(C)c(=O)n(C)c3cn2NC(C)=O)cc1 | 2200 nM (active)
40 | CCOCCCNS(=O)(=O)Cc1ccccc1 | inactive
41 | COc1ccc(Cl)cc1S(=O)(=O)N1CCN(CC(=O)C(C)(C)C)CC1 | inactive
42 | CCOC(=O)C1CCN(C(=O)CC2C(=O)N(Cc3ccccc3)C(C)c3nc4ccccc4n32)CC1 (centres undefined) | inactive
43 | COc1ccc(OC)c(NC(=O)Cn2c(=O)oc3ccccc32)c1 | inactive
44 | O=C(c1cccs1)N1CCN(C(=O)N2CCOCC2)CC1 | inactive

Row | Structure (SMILES) | max dye-equivalent concentration
45 | N#CC(C(N)=O)=C1CCC2(CC1)OCCCCO2 | inactive
46 | COc1ccc(C(CC(=O)O)NC(=O)Cc2ccccc2)cc1 (centres undefined) | inactive
47 | COc1ccccc1CNC(=O)CCCn1c(=O)c2ccccc2n(CC(=O)NC2CCCC2)c1=O | inactive
48 | COc1ccc(Cn2c(=O)sc3ccccc32)cc1OC | inactive
49 | CCOC(=O)c1c(NC(=O)CSc2nnc(C)c(=O)[nH]2)sc2c1CCC2 | inactive
50 | CCCOc1cccc(C(=O)Nc2nnn(CCC)n2)c1 | inactive
51 | CCCCC(=O)Nc1ccc2c(c1)OCCO2 | inactive
52 | C=CCNC(=O)CCCC(=O)NCC=C | inactive
53 | O=C(CCCn1c(SCC(=O)c2ccc(F)cc2)nc2ccccc2c1=O)NCc1ccco1 | inactive
54 | COc1ccc(C(CNC(=O)c2cccnc2SC)N2CCOCC2)cc1 (centres undefined) | inactive
55 | CC(C)C(=O)N1c2ccccc2NC2=C(C(=O)CCC2)C1c1ccc(N(C)C)cc1 (centres undefined) | inactive
56 | COCCNc1nc(-n2nc(C)cc2C)nc2sc3c(c12)CCCC3 | 920 nM (active)
57 | CN1CCC2(CC1)CCN(S(=O)(=O)c1ccccc1)CC2 | inactive
58 | COc1ccc(C2CC(c3ccc(C)cc3)Nc3nc(N)nn32)cc1 (centres undefined) | 2500 nM (active)
59 | CCOC(=O)c1[nH]c2ccc(OC)cc2c1NC(=O)N1CCOCC1 | 130 nM (active)
60 | CCOc1ccccc1Oc1cn[nH]c1-c1ccc(OC)cc1O | inactive
61 | N#Cc1c(N)n(CCOC(=O)c2ccc(Cl)cc2)c2nc3ccccc3nc12 | 600 nM (active)
62 | COc1ccc2c(c1)CCc1c(C(=O)N3CCCC3)noc1-2 | inactive
63 | CC(=O)N1CCC2(CCCN(Cc3ccccc3)C2)CC1 | inactive
64 | O=C(NCC(F)(F)F)Nc1nnc(C(F)(F)F)s1 | inactive
65 | COc1cc2c(cc1OC)C(c1ccncc1)CC(=O)N2 (centres undefined) | inactive
66 | Cc1cnc(CNc2nc(-c3cccnc3)nc3ccccc23)cn1 | inactive

Row | Structure (SMILES) | max dye-equivalent concentration
67 | Cc1ccc2c(c1)sc1ncc(NC(=O)c3ccccc3)c(=O)n12 | 55 nM (active)
68 | COCCn1c(=O)[nH]c2cc(C(=O)NCc3cccnc3)ccc2c1=O | 41 nM (active)
69 | CC(Sc1nncn1C)C(=O)Nc1ccccc1-c1ccccc1 (centres undefined) | inactive
70 | O=C(Nc1ccc2c(c1)OCCO2)C1CCCN(c2ncccn2)C1 (centres undefined) | inactive
71 | CN(C(=O)c1ccccn1)c1nnc(-c2ccccn2)s1 | inactive
72 | CS(=O)(=O)N1CCCC(C(=O)N2CCOCC2)C1 (centres undefined) | inactive
73 | NCC(=O)[C@@H](O)[C@H](O)[C@H](O)CO | inactive
74 | Cc1ccccc1-c1nc(N(C)Cc2ccco2)c2ccccc2n1 | inactive
75 | CCN(CC)S(=O)(=O)c1cc(C(=O)Nc2ccccn2)ccc1C | inactive
76 | CC(C)C(=O)N1CCN(c2nc(-c3ccccc3)c3c(c2C#N)CC(C)(C)OC3)CC1 | 190 nM (active)
77 | CC(=O)c1cccc(NC(=O)N2CCCC2C(=O)NCCC(C)C)c1 (centres undefined) | inactive
78 | CCOc1nc(OCC)nc(-n2cc(-c3ccccc3)nn2)n1 | inactive
79 | CCCCOC(=O)c1[nH]c(C)c(C(=O)OC)c1C | 360 nM (active)
80 | Oc1c(Br)cc(CN(Cc2cc(Br)c(O)c(Br)c2)C2CCCCC2)cc1Br | inactive
81 | Cc1ccc2nc(S(=O)(=O)O)[nH]c2c1 | inactive
82 | Cc1ccnc(N2CCN(C(=O)CSc3nc4ccccc4nc3N3CCCCC3)CC2)c1 | 29 nM (active)
83 | CCOc1cc(C2C(C(=O)OC)=CN(C3CCCC3)C=C2C(=O)OC)cc(Br)c1O | 200 nM (active)
84 | COc1ccccc1C(=O)N1CCNC(=O)C1CC(=O)Nc1ccc(Cl)cc1 (centres undefined) | inactive
85 | CCOC(=O)N1CC=C2C(C#N)=C(N)C(C#N)(C#N)[C@H](c3cccs3)[C@H]2C1 | 27 nM (active)
86 | COCCCN1C(=O)C(=O)/C(=C(/O)c2ccc3c(c2)CC(C)O3)C1c1cccnc1 (centres undefined) | inactive
87 | Cc1nnc(SCC(N)=O)n1CC1CCCO1 (centres undefined) | inactive
88 | Cc1ccc(S(=O)(=O)NCC(=O)N(CC(=O)NC2CCCCC2)Cc2ccco2)cc1 | inactive

Row | Structure (SMILES) | max dye-equivalent concentration
89 | Cc1nc2nc(SCC(=O)NCc3ccco3)nn2c(C)c1Cc1ccccc1 | inactive
90 | COc1ccc(-c2nc3n(c2Br)CCC3)cc1 | inactive
91 | Cc1noc(C)c1-c1cc(NCc2cccnc2)ncn1 | inactive
92 | Cc1cc(NC(=O)c2cnn3cccnc23)n(-c2ccccc2)n1 | inactive
93 | O=C(CCC(=O)c1cccs1)NCc1ccccc1 | inactive
94 | CC(C)(CSc1nncn1/N=C/c1ccco1)NS(=O)(=O)c1ccc(Cl)cc1 | inactive
95 | COc1ccccc1NC(=O)CSc1nc2sc(C)c(C)c2c(=O)n1Cc1ccco1 | inactive
96 | CCOc1cccc(NC(=O)C2CCCN(S(=O)(=O)c3ccc(OC)cc3)C2)c1 (centres undefined) | inactive
97 | CC(C)(C)c1cc(CN2CCN(CCC#N)CC2)cc(C(C)(C)C)c1O | inactive
98 | Cc1c(NC(=O)c2cccnc2)c(=O)n(-c2ccccc2)n1C | inactive
99 | Cc1cccn2c(=O)c3cc(C#N)c(=O)n(CCCN4CCOCC4)c3nc12 | 8300 nM (active)
100 | O=C1CC(c2cccc(Br)c2)C2=C(CCCC2=O)N1 (centres undefined) | 43 nM (active)
101 | O=C(COc1cccc(-n2cnnn2)c1)NCCC1=CCCCC1 | inactive
102 | Cn1c(-c2ccco2)nc2cc3ccccc3cc21 | 890 nM (active)
103 | CCOc1ccc(NC(=O)N2CCN(CC)CC2)cc1 | inactive
104 | NC(=NC(=O)c1ccccc1)C1=C(O)CCC1=O | inactive
105 | Cc1ccc(CC2CC(=O)N(c3ccc4c(c3)OCCO4)C2=O)cc1 (centres undefined) | inactive
106 | O=C(c1ccco1)N1CCN(C(=O)c2ccc(COc3ccc(F)cc3)o2)CC1 | inactive
107 | O=C(NCCCN1CCN(c2ccccc2F)CC1)C1CCC(=O)N1C1CCCCC1 (centres undefined) | inactive
108 | CN(C)c1nc2n(c(=O)n1)CCO2 | inactive
109 | O=C1C(=O)N(CCN2CCOCC2)C(c2ccccn2)/C1=C(/O)c1ccc(Cl)cc1 (centres undefined) | inactive
